According to the antibiotic and cytotoxicity screens of Wong et al. (2023):
The whole screen tested about 39,000 compounds, of which about 1,500 (3.8%) were called active. The sample holds actives, similar compounds and a random draw of the others, so the mix is not that of the screen.

Test system: HSkMC (human skeletal muscle cells)
Assay: cytotoxicity call (relative viability < 0.9)
Details: 10 µM

| Structure (SMILES) | cytotoxicity call |
| --- | --- |
| O=S(=O)(NCC[C@@H]1CC[C@@H](NS(=O)(=O)c2ccccc2Cl)[C@@H](CO)O1)c1ccc(F)cc1 | inactive |
| CC1(COc2ccc3c(c2)ncn3-c2ccc3cccc(N4CCC(N)CC4)c3n2)COC1 | active |
| COc1ccc(S(=O)(=O)Nc2ccc3c(c2)C(=O)N([C@@H](C)CO)C[C@H](C)[C@@H](CN(C)C(=O)Nc2c(C)noc2C)O3)cc1 | inactive |
| C[C@H](CO)N1C[C@H](C)[C@@H](CN(C)C(=O)Nc2cc(F)ccc2F)Oc2cc(/C=C/c3ccccc3)ccc2S1(=O)=O | inactive |
| COc1ccccc1CNC(=O)C[C@@H]1C[C@@H]2c3cc(NS(=O)(=O)c4ccc(F)cc4)ccc3O[C@@H]2[C@@H](CO)O1 | inactive |
| C[C@H]1CN([C@@H](C)CO)C(=O)c2cccc(NC(=O)C3CCOCC3)c2O[C@H]1CN(C)S(=O)(=O)c1cn(C)cn1 | inactive |
| COc1ccc(S(=O)(=O)N(C)C[C@H]2Oc3ccc(NS(C)(=O)=O)cc3C(=O)N([C@H](C)CO)C[C@@H]2C)cc1 | inactive |
| C[C@H]1CN([C@@H](C)CO)C(=O)c2cccc(NC(=O)Nc3cccc4ccccc34)c2O[C@@H]1CN(C)S(=O)(=O)c1cccs1 | active |
| C[C@@H]1CCCCO[C@@H](CN(C)C(=O)c2ccccc2)[C@@H](C)CN([C@H](C)CO)C(=O)c2cc(NS(=O)(=O)c3ccc(Cl)cc3)ccc2O1 | inactive |
| CC(=O)N[C@H]1[C@H](Oc2nc3cc(C)ccc3o2)O[C@H](CO)[C@@H](O)[C@@H]1O | inactive |
| C[C@@H]1CN([C@H](C)CO)C(=O)Cc2cc(NC(=O)Cc3cn(C)c4ccccc34)ccc2O[C@H]1CN(C)C(=O)Nc1ccc(C(F)(F)F)cc1 | inactive |
| C[C@@H]1CN([C@@H](C)CO)C(=O)c2cccc(NC(=O)C3CC3)c2O[C@@H]1CN(C)S(=O)(=O)c1ccc(F)cc1 | inactive |
| C[C@H](CO)N1C[C@H](C)[C@H](CN(C)Cc2ccc(Oc3ccccc3)cc2)Oc2ccc(NS(=O)(=O)c3ccc(Cl)cc3)cc2CC1=O | active |
| Cc1noc(C)c1NC(=O)N(C)C[C@@H]1Oc2ccc(NS(=O)(=O)c3c(C)noc3C)cc2CC(=O)N([C@H](C)CO)C[C@H]1C | inactive |
| Cc1noc(C)c1S(=O)(=O)N(C)C[C@H]1Oc2ccc(NC(=O)Cn3cnnn3)cc2C(=O)N([C@@H](C)CO)C[C@H]1C | inactive |
| CC[N+](CC)(CC)CCOc1ccc(/C=C/c2ccccc2)cc1 | inactive |
| COc1ccc(-n2nc(CCC(=O)N(C)O)cc2-c2ccc(Cl)cc2)cc1 | inactive |
| C[C@@H]1CN([C@@H](C)CO)C(=O)c2cccc(NS(=O)(=O)c3cn(C)cn3)c2O[C@H]1CN(C)S(=O)(=O)c1ccc(Cl)cc1 | inactive |
| C[C@@H]1CN([C@@H](C)CO)C(=O)c2cc(NC(=O)Nc3cccc4ccccc34)ccc2O[C@@H](C)CCCCO[C@@H]1CN(C)Cc1ccc(C(=O)O)cc1 | inactive |
| Cc1noc(C)c1NC(=O)Nc1ccc2c(c1)CC(=O)N([C@@H](C)CO)C[C@@H](C)[C@H](CN(C)Cc1ccc(C(=O)Nc3ccccc3N)cc1)O2 | inactive |
| COc1ccccc1CN(C)C[C@H]1OCc2ccccc2-c2c(n(C)c3ccccc23)C(=O)N([C@@H](C)CO)C[C@@H]1C | inactive |

| Structure (SMILES) | cytotoxicity call |
| --- | --- |
| C[C@@H]1CCCCO[C@@H](CN(C)C(=O)Nc2cccc3ccccc23)[C@@H](C)CN([C@H](C)CO)C(=O)c2cc(NC(=O)Nc3cccc4ccccc34)ccc2O1 | inactive |
| C[C@@H]1CN([C@@H](C)CO)C(=O)Cc2cc(NC(=O)Nc3cccc4ccccc34)ccc2O[C@H]1CN(C)CC1CCCCC1 | inactive |
| C[C@@H]1CCCCO[C@H](CN(C)Cc2ccc(Cl)c(Cl)c2)[C@H](C)CN([C@@H](C)CO)C(=O)c2cc(NS(=O)(=O)c3ccc(F)cc3)ccc2O1 | active |
| COc1ccc(C(=O)NCC(=O)O)cc1 | inactive |
| C[C@@H]1CN([C@H](C)CO)C(=O)Cc2cc(NC(=O)Nc3ccc(C(F)(F)F)cc3)ccc2O[C@H]1CN(C)C(=O)Nc1cccc2ccccc12 | inactive |
| C[C@@H]1CN([C@H](C)CO)C(=O)c2cc(C#CCN(C)C)cnc2O[C@H]1CN(C)Cc1ccc(C(=O)O)cc1 | inactive |
| C[C@H]1CN([C@@H](C)CO)C(=O)c2cc(NC(=O)Cc3cn(C)c4ccccc34)ccc2O[C@@H]1CN(C)S(C)(=O)=O | inactive |
| Cc1ccc(-c2ccc3c(c2)O[C@@H](CN(C)C(=O)Nc2ccc(C(F)(F)F)cc2)[C@@H](C)CN([C@@H](C)CO)S3(=O)=O)cc1 | inactive |
| C[C@H](CO)N1C[C@H](C)[C@@H](CN(C)S(=O)(=O)c2ccc(Cl)cc2)Oc2ccc(N(C)C)cc2C1=O | inactive |
| Cc1ccc(S(=O)(=O)N(C)C[C@@H]2OCCCC[C@@H](C)Oc3ccc(NS(=O)(=O)c4ccc(F)cc4)cc3C(=O)N([C@H](C)CO)C[C@H]2C)cc1 | active |
| CC(C)NC(=O)N(C)C[C@@H]1Oc2ccc(NS(=O)(=O)c3cccs3)cc2CC(=O)N([C@@H](C)CO)C[C@H]1C | inactive |
| C[C@H](CO)N1C[C@H](C)[C@H](CN(C)S(=O)(=O)c2cccs2)OCCCC[C@H](C)Oc2ccc(NC(=O)Nc3cccc4ccccc34)cc2C1=O | active |
| C[C@@H]1CN([C@H](C)CO)C(=O)Cc2cc(NS(C)(=O)=O)ccc2O[C@H]1CN(C)S(=O)(=O)c1ccc(F)cc1 | inactive |
| COc1ccc(S(=O)(=O)Nc2ccc3c(c2)CC(=O)N([C@@H](C)CO)C[C@@H](C)[C@@H](CN(C)Cc2ccncc2)O3)cc1 | inactive |
| C[C@@H]1CCCCO[C@H](CN(C)Cc2ccc(C(F)(F)F)cc2)[C@@H](C)CN([C@H](C)CO)C(=O)c2cc(NC(=O)Nc3ccc(C(F)(F)F)cc3)ccc2O1 | inactive |
| C=CCOC(=O)[C@@H]1[C@H]2C(=O)O[C@H](c3ccccc3)[C@H](c3ccccc3)N2[C@H](c2ccccc2OCCO)[C@@]12C(=O)Nc1ccc(I)cc12 | inactive |
| COc1ccc(CCN(C)CCCOc2ccc(S(=O)(=O)c3c(C(C)C)c4ccccc4n3C)cc2)cc1OC | active |
| CCCNC(=O)N1C[C@H](O)COC[C@@H]2O[C@@H](CC(=O)NCc3ccncn3)CC[C@H]21 | inactive |
| C[C@H](CO)N1C[C@H](C)[C@H](CN(C)Cc2ccc(-c3ccccc3)cc2)Oc2ccc(NC(=O)NC3CCCCC3)cc2CC1=O | inactive |
| CC(C)NC(=O)N(C)C[C@H]1Oc2cc(-c3ccccc3F)ccc2S(=O)(=O)N([C@@H](C)CO)C[C@H]1C | inactive |
| C[C@H]1CN([C@@H](C)CO)C(=O)Cc2cc(N(C)C)ccc2O[C@@H]1CN(C)S(=O)(=O)c1ccc(F)cc1 | inactive |
